Assay outcomes (PubChem)
Shiga toxin inh: Shiga toxin inhibition; Vero cells, Shiga toxin protein synthesis inhibition reporter; actives 9.2% (n = 290,000); inhibition, % at 38.7 µM; in the data active = inhibition mostly above about 28%, no sharp cut-off; inactive = mostly below about 43%; note: 0% is about no effect
NS1 inh: blocks influenza NS1 protein function | Potency, µM (series often up to 46.1 µM), without a hit: at the top dose activity, positive = more growth | actives 0.4% (n = 270,000); calls by dose curve; note: potency is the fitted concentration of half-maximal effect; actives are rising curves; nearly all actives have a fitted effect of over 50% in size
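Growth recovery, yeast-based: influenza A NS1 expressed in S. cerevisiae causes slow growth, and suppressors are detected by OD600. The parent strain without NS1 is used as positive control.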
CHX counter: counter-screen hit for Shiga toxin inhibitors, cycloheximide | actives 12% (n = 300,000) | max response, % | cell reporter, cycloheximide protein synthesis inhibition counterscreen; in the data active = max response mostly above about 13%, no sharp cut-off; inactive = mostly below about 14%; note: read at 38.3 µM for the half of the compounds with a filed dose; 0% is about no effect
Pf growth 96h: P. falciparum growth inhibition at 96 hours. AID 504834. actives 6.9% (n = 320,000). P. falciparum luciferase reporter growth, 96 h. Potency, µM (series often up to 28.7 µM), for the others: top-dose activity change, negative = inhibition, most hits filed as inhibitors; note: potency is the fitted concentration of half-maximal effect; % is set by controls: 0 for no effect and ±100 for the full control effect
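Cell-based qHTS: luciferase-tagged P. falciparum in erythrocytes (2% hematocrit, 0.05% parasitemia final) incubated with compounds for 96 hours, 37 C, 5% CO2; luciferase detection reagent then added and luminescence measured.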
Pf growth 48h: inhibits P. falciparum growth in the first generation, 48 h; P. falciparum luciferase growth in erythrocytes, 48 h; Potency, µM (titrated, usually from 28.7 µM), for inactives: top-dose activity change, negative = inhibition, hits mostly inhibitors; actives 5.9% (n = 310,000); note: potency is the fitted concentration of half-maximal effect; % is set by controls: 0 for no effect and ±100 for the full control effect
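Erythrocytes infected with P. falciparum carrying an integrated firefly luciferase reporter (2% hematocrit, 0.1% parasitemia final) were exposed to compounds in RPMI 1640 with 0.5% Albumax at 37 C, 5% CO2. Growth inhibition was scored as reduced luminescence.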
Starred values were filed as active, the others as inactive; i = inactive; ? = inconclusive; . = not tested or not shown; [ ] = another dose, or the depositor's remark. A selection: hits, their analogues and other compounds. The true share with any hit is near 21%. Unless noted, calls come from the whole dose curve; as a rule, active = well fitted inhibition curve with a large enough effect; inconclusive = small, poorly fitted or top-dose-only effect, or another doubt; inactive = no such curve, though single readings can be large or run the other way.

SMILES	Shiga toxin inh	NS1 inh	CHX counter	Pf growth 96h	Pf growth 48h
COc1ccc(NC(=O)[C@@H](NC(=O)c2ccccc2)C(C)C)cc1S(=O)(=O)N1CCCCC1	11	9%	1	?	?
CCOc1ccccc1C1N=C(c2ccc(OC)cc2)CC(c2ccccc2O)N1 (configuration not stated)	114*	.	46*	21%	-92%
CCOC(=O)C1=C(Cc2ccc(OC)cc2)C(=O)c2ccccc2C1=O	23	-91%	27*	.	4.7µM*
COc1ccc(CCN(C)C(=O)CCNS(=O)(=O)c2ccccc2C(F)(F)F)cc1OC	.	.	.	?	-3%
Cn1cc(C(=O)Nc2ccc3c(c2)CCC3)cn1	75*	-8%	56*	141%	103%
COC(=O)C1(C(F)(F)F)C2C=CC(C2)N1S(=O)(=O)c1ccc(C)cc1 (configuration not stated)	1	-2%	-6	15%	-3%
COc1cccc(C(=O)N2CCCC(Nc3ccc(C)c(C)c3)C2)c1 (configuration not stated)	2	-8%	0	?	-3%
Cc1sc2ncnc(SC(C)C(=O)N3c4ccccc4Sc4ccccc43)c2c1C (configuration not stated)	13	-3%	-2	7.4µM*	1.7µM*
COC(=O)Cc1ccc2oc(-c3cccnc3)nc2c1	88*	.	49*	37%	i
Cc1ccc2c(c1)nnn2C1CCN(CC(=O)N2c3ccccc3CC2C)CC1 (configuration not stated)	-11	-20%	-5	-7%	?
Cc1cc(C)c(OCC(=O)N/N=C/c2ccc3c(c2)OCO3)c(C)c1	-11	-13%	-4	12µM*	10%
O=C(CN1CCN(C2CCCCC2)CC1)c1ccc2cc[nH]c2c1	-2	-56%	-3	4.7µM*	.
CCOC(=O)c1c(C)[nH]c(C(=O)CSc2nc(C)cc(C)n2)c1C	14	3%	-2	?	?
Cc1ccc(NS(=O)(=O)c2ccc3c(c2)CCN3C(=O)CCC(=O)O)cc1Cl	1	6%	2	?	-20%[0.00184 µM]
COc1ccc(C(=O)NC(CCSC)C(=O)NCc2nnc3ccccn23)cc1 (configuration not stated)	.	.	.	21%	31%
NC(=S)NN=C1c2cc(OCCN3CCOCC3)ccc2-c2ccc(OCCN3CCOCC3)cc21	-13	5%	0	78%	3.3µM*
C=C(C)C(=O)Nc1ccc2c(c1)OCCOCCOCCO2	-7	1%	-3	-1%	15%
CC(C)C(NC(=O)c1ccc(F)cc1)C(=O)OCC(=O)N1CC(=O)Nc2ccccc21 (configuration not stated)	-2	2%	-3	-5%	-19%
COc1cc(/C=C/c2nc3ccccc3s2)cc(OC)c1O	78*	.	41*	i	304%
Cc1cc(=O)oc2cc(OCC(=O)OCC(=O)NC3CC3)ccc12	15	.	-2	?	33%
CCOC(=O)C1=C(COC(=O)/C=C/c2cccc(OC)c2OC)NC(=O)NC1C (configuration not stated)	53*	10%	40*	-1%	-14%
C/C(CCc1ccco1)=N/NC(=O)CCC(=O)Nc1ccc(Br)cc1	-7	9%	-1	10µM*	4%
CCCCC(=O)c1ccc(O)cc1	42	6%	15*	.	32%
CC1(C)Oc2ccc(C#N)cc2[C@@H](N2CCCC2=O)[C@@H]1O	-16	0%	-5	-13%	2%
O=C(c1ccc(Cl)cc1)N1CCN(C(=O)C2CCCCC2)CC1	-7	9%	3	5.9µM*	8%
SMILES	Shiga toxin inh	NS1 inh	CHX counter	Pf growth 96h	Pf growth 48h
CN(C)c1cnn(-c2ccccc2)c(=O)c1Cl	146*	9%	43*	21%	40%
COCCNC(=O)C(c1ccc(C)o1)N(C(=O)c1snc(C(N)=O)c1N)c1cc(C)cc(C)c1 (configuration not stated)	43	-5%	-1	.	?
COCCNc1nnnc2c1sc1nc(N3CCOCC3)c3c(c12)CCCC3	-3	-1%	-3	11%	?
CCOc1ccc(/C=C2/SC(=O)NC2=S)cc1	46*	-33%	35*	?	4%
Cc1nc(N2CCN(S(=O)(=O)c3cccc4nonc34)CC2)c2c3c(sc2n1)CCCC3	-5	3%	-5	.	9%
CCOC(=O)c1c(C)n(Cc2ccccc2)c2ccc(OCC(O)Cn3nc(C)cc3C)cc12 (configuration not stated)	-4	15%	-4	9%	12µM*
CC1CCCC(NC(=O)CN(C)S(=O)(=O)c2cccc3cccnc23)C1C (configuration not stated)	3	-18%	-1	11%	.
O=c1cc(-c2ccccc2)cc(-c2ccccc2)n1O	.	.	.	?	13µM*
CN(C(=O)c1ccc(OC2CCN(S(=O)(=O)N(C)C)CC2)cc1)C1CCCCC1	27	1%	11	-6%	-14%
COCC1CCN(C(=O)c2ccc3oc(CCCc4ccccc4)nc3c2)C1 (configuration not stated)	39	-6%	29*	3.7µM*	-24%
Cc1cccc(C)c1OCC(=O)Nc1ccccc1N1CCCCC1	10	14%	-1	?	12µM*
O=C(CSc1ccc(-c2ccccc2)nn1)c1cccs1	55	-1%	28*	21%	35%
CCCCNc1c(-c2cccc(-c3cc(C(C)=O)cs3)c2)nc2cc(C)ccn12	.	.	.	1%	?
CCOC(=O)c1c(C)c(C)n(Cc2cccc(OC)c2OC)c1C	-14	-12%	-4	8.3µM*	12µM*
CC(=O)c1cccc(NC(=O)CCCOc2ccc(C)cc2)c1	-9	-16%	0	1%	0%
CCCCCC(=O)Nc1nc(C)c(-c2csc(Nc3ccc(Cl)cc3)n2)s1	7	28%	1	?	15µM*
COc1ccc(NC(=O)c2ccccc2NC(=O)COc2ccccc2)cc1	2	2%	-3	35%	-10%
CCc1ccc(C(=O)COC(=O)c2cncc(Br)c2)cc1	33	.	40*	52%	17µM*
CCCC1/C(=N/O)CC(c2ccccc2)NC1c1ccccc1 (configuration not stated)	9	.	6	26%	12µM*
CCn1c(SCC(=O)c2c(N)n(C3CC3)c(=O)[nH]c2=O)nnc1-c1ccccc1OC	.	.	.	8.3µM*	?
O=C(CSc1nnc(NC(=O)c2ccccc2F)s1)NC1CCCC1	65*	?	27*	-5%	?
CC1Cc2ccccc2N1C(=O)C1CCN(S(=O)(=O)c2cccs2)CC1 (configuration not stated)	-11	-10%	9	0.93µM*	-27%
O=C(Nc1cccc([N+](=O)[O-])c1)c1ccc(CSc2ccccc2)cc1	-5	7%	-4	16%	9%
COc1cc2c(cc1OC)C(C(=O)NC(C)c1ccccc1)CC(=O)N2 (configuration not stated)	-6	1%	12	0%	30%
